Test [1] concerns Noggin (protein binding on small-molecule microarray). Briefly: Noggin binders on small-molecule microarray, primary screen, biochemical, 635/667 nm fluorescence (AID 1095).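 Further: score merges 667 nm feature fluorescence with signal to noise over triplicate slides.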 As to conditions: 635 nm fluorescence, higher = more signal.
Test [2] concerns the target Neurogenic locus notch homolog protein 3 (Homo sapiens) (UniProt Q9UM47). The test can be described thus: NOTCH3 binders on small-molecule microarray, primary screen, biochemical, 635/667 nm fluorescence (AID 1096). As to conditions: NOTCH3 binding, 635 nm fluorescence, higher = more signal.
Test [3] in a line: small-molecule microarray binders of probe aEGFR, primary screen, biochemical, biotinylated probe, 635/667 nm fluorescence (AID 1097).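 Further: probe is a biotinylated anti-EGFR antibody binding compounds printed on slides; score combines fluorescence near 667 nm and signal to noise of each spot.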 As to conditions: higher = more signal.
In test [4] the test system is Plasmodium falciparum Sir2 (PF13_0152, Sir2A). Briefly: pfSir2 binders on small-molecule microarrays, primary screen, biochemical, small-molecule microarray, 635 nm fluorescence (AID 1098).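 Further: score merges spot fluorescence intensity with its signal-to-noise ratio.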 As to conditions: small-molecule microarray binding, fluorescence 635 nm; higher = more signal.
Test [5] can be described thus: small-molecule microarray binders of probe aDKK1, primary screen, biochemical, biotinylated probe, 635/667 nm fluorescence (AID 1099).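 Further: score merges 667nm spot fluorescence with signal to noise across triplicate slides.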 As to conditions: higher = more signal.
Test [6] in a line: small-molecule microarray binders of probe aCHRDL2, primary screen, biochemical, biotinylated probe, 635/667 nm fluorescence (AID 1100). As to conditions: higher = more signal.
The nature of test [7]: splicing luciferase reporter signal modulators, primary screen, spliceosome inhibition project, cell-based, HEK293, splice +/- reporter (AID 1101).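 Further: HEK293 cells carrying a splicing-competent luciferase reporter gene; test concentration not given here.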 As to conditions: luminescence, 24 h, higher = more signal, called active from +8 up or from −8 down.
The target of test [8] is Fibroblast growth factor 10 (Homo sapiens) (UniProt O15520). Briefly: FGF10 binders on small-molecule microarrays, primary screen, biochemical, small-molecule microarray, 635 nm fluorescence (AID 1102). As to conditions: FGF10 binding, fluorescence 635 nm, higher = more signal.
Sequence of Fibroblast growth factor 10 (Homo sapiens) (O15520 whole entry, looked up): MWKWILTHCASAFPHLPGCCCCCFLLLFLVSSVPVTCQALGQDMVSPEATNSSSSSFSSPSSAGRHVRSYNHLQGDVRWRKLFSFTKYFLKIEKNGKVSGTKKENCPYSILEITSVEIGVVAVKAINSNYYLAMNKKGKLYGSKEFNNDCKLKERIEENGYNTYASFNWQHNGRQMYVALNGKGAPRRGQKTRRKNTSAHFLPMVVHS
Test [9] deals with glycogen synthase kinase-3 (GSK3A per assay name; protocol says GSK3B). Briefly: GSK3 binders on small-molecule microarrays, primary screen, biochemical, small-molecule microarray, 635 nm fluorescence, GSK3A (AID 1103). Further: the record names both GSK3A and GSK3B. As to conditions: small-molecule microarray binding, fluorescence 635 nm; higher = more signal.
Test [10] has as its target Epidermal growth factor receptor (Homo sapiens) (UniProt P00533). Briefly: EGFR binders on small-molecule microarrays, primary screen, biochemical, small-molecule microarray, 635 nm fluorescence (AID 1104).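 Further: score merges 667 nm emission intensity with spot signal to noise over triplicate slides.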 As to conditions: EGFR binding, higher = more signal.
Test [11] concerns the target Follistatin-related protein 3 (Homo sapiens) (UniProt O95633). Briefly: FSTL3 binders on small-molecule microarrays, primary screen, biochemical, small-molecule microarray, 635 nm fluorescence (AID 1105).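 Further: score merges emission near 667 nm and signal to noise per printed spot across three slides.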 As to conditions: FSTL3 binding, higher = more signal.
The target in test [12] is Dickkopf-related protein 1 (Homo sapiens) (UniProt O94907). Briefly: DKK1 binders on small-molecule microarrays, primary screen, biochemical, small-molecule microarray, 635 nm fluorescence scan (AID 1106).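 Further: score merges emission near 667 nm with signal to noise over three replicate slides.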 As to conditions: DKK1 binding, higher = more signal.
Sequence of Dickkopf-related protein 1 (Homo sapiens) (O94907 whole entry, looked up): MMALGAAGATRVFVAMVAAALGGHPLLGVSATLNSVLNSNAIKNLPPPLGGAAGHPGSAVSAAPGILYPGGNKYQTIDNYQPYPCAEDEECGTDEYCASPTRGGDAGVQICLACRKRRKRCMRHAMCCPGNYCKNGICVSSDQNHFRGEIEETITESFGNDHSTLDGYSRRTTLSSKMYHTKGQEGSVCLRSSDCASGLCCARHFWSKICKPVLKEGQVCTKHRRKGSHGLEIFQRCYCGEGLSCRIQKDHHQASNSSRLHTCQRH
The test system of test [13] is Inhibin beta A chain (activin A). The test can be described thus: INHBA (activin A) binders on microarrays, primary screen, biochemical, small-molecule microarray, 635 nm fluorescence scan (AID 1107).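 Further: mouse activin A protein probed at 4.33 µg/mL on printed slides; score merges bound-protein fluorescence near 667 nm with spot signal-to-noise.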 As to conditions: small-molecule microarray binding, higher = more signal.
The test system of test [14] is Human papillomavirus type 1a protein E7 (residues 44-93). Briefly: HPV1a E7 fragment binders on microarrays, primary screen, biochemical, small-molecule microarray, residues 44-93, 635 nm fluorescence (AID 1108).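 Further: E7 fragment applied at 1 µg/mL in TBST for 1 h at 4 C; score combines spot fluorescence with its signal to noise ratio.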 As to conditions: small-molecule microarray binding, fluorescence 635 nm; higher = more signal.
Test [15] can be described thus: modulators of HCV replicon luciferase signal, primary screen, HCV replication inhibitor project, Huh7 cells, luciferase reporter (AID 1109).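 Further: huh7 hepatoma cells harbouring a luciferase neomycin HCV replicon reporter; luciferase luminescence as measure of HCV replicon replication; test concentration not given here.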 As to conditions: 48 h, higher = more signal. In general terms: Replicon systems follow genome replication, usually without infectious particles.
Test [16] deals with Left-right determination factor 2 (Homo sapiens) (UniProt O00292). The test can be described thus: LEFTY2 binders on small-molecule microarrays, primary screen, biochemical, small-molecule microarray, 635 nm fluorescence scan (AID 1110). As to conditions: LEFTY2 binding, higher = more signal.
Sequence of Left-right determination factor 2 (Homo sapiens) (O00292 whole entry, looked up): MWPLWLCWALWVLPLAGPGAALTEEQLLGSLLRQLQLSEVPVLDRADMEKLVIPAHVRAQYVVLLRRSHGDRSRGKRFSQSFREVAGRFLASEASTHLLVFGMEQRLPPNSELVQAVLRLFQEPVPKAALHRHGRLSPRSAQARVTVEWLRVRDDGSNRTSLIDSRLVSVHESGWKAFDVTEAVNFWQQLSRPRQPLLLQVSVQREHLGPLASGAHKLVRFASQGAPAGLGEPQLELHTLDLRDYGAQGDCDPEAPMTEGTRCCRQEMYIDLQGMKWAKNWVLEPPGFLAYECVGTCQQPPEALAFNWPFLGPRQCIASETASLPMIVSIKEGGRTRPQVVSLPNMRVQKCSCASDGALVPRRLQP
Test [17] deals with Calmodulin-1 (Homo sapiens) (UniProt P0DP23). The test can be described thus: CALM1 binders on microarrays, EGTA buffer, profiling panel, biochemical, small-molecule microarray, Cy5-labelled CALM1 (AID 1111).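 Further: labelled calmodulin applied in Tris saline Tween buffer holding calcium plus EGTA and DTT.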 As to conditions: Cy5-CALM1 binding fluorescence, higher = more signal.
Test [18] shares this target. Briefly: calcium-bound CALM1 binders on microarrays, profiling panel, artefact control for SMM control-protein annotation, biochemical, small-molecule microarray, Cy5-labelled CALM1, plus calcium (AID 1112).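 Further: score merges spot fluorescence with signal to noise from triplicate slides.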 As to conditions: Cy5-CALM1 binding fluorescence, higher = more signal.
Test [19] is described as follows: small-molecule microarray binders of probe aWnt5a, primary screen, biochemical, biotinylated probe, 635/667 nm fluorescence (AID 1113).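 Further: score merges 667 nm fluorescence intensity with signal-to-noise per printed feature.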 As to conditions: higher = more signal.
A short description of test [20]: small-molecule microarray binders of probe aShh, primary screen, biochemical, biotinylated probe, 635/667 nm fluorescence (AID 1114).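 Further: probe is biotin-labelled aShh protein from a stem cell growth factor screen; measures binding of labelled protein to compounds printed on the slide; score merges feature fluorescence at 667 nm with signal-to-noise.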 As to conditions: higher = more signal.

Active and inactive are the calls of the source.

Sequence of Follistatin-related protein 3 (Homo sapiens) (O95633 whole entry, looked up): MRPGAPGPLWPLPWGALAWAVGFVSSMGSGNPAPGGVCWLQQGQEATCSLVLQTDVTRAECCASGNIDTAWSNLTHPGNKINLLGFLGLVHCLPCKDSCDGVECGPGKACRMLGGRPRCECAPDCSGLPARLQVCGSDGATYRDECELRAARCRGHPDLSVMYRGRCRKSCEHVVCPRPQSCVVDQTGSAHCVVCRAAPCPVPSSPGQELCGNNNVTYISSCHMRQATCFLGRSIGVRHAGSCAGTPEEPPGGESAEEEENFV
Sequence of Epidermal growth factor receptor (Homo sapiens) (P00533 whole entry, looked up): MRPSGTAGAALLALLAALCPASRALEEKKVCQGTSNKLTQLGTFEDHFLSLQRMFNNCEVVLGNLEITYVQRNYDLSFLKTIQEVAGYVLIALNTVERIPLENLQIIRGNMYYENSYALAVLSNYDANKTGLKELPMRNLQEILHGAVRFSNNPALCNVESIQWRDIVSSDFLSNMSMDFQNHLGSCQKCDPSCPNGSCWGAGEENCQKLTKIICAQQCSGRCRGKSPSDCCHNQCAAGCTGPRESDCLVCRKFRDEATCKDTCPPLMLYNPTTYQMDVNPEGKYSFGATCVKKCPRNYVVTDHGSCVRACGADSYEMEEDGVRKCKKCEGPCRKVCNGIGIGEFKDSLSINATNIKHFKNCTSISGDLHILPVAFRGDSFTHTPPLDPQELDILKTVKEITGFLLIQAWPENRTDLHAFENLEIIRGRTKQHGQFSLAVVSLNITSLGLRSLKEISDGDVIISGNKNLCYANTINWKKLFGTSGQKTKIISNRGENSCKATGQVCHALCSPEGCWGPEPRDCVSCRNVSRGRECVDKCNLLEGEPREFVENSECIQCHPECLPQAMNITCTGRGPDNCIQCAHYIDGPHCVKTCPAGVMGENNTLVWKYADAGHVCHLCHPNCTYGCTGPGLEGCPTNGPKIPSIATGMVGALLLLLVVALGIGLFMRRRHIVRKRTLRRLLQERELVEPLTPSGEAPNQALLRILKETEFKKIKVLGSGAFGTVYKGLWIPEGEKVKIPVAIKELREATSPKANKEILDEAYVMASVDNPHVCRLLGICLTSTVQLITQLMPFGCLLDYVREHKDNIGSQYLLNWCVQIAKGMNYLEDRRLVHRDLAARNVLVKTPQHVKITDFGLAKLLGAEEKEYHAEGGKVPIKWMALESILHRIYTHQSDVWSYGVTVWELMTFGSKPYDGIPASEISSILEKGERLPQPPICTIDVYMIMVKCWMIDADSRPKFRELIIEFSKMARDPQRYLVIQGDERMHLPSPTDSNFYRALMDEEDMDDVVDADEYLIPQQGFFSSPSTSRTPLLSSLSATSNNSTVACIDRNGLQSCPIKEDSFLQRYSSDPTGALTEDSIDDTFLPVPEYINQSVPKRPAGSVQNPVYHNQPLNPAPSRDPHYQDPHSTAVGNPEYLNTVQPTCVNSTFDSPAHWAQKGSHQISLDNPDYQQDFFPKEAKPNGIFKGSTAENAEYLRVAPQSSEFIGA
Sequence of Neurogenic locus notch homolog protein 3 (Homo sapiens) (Q9UM47 whole entry, looked up): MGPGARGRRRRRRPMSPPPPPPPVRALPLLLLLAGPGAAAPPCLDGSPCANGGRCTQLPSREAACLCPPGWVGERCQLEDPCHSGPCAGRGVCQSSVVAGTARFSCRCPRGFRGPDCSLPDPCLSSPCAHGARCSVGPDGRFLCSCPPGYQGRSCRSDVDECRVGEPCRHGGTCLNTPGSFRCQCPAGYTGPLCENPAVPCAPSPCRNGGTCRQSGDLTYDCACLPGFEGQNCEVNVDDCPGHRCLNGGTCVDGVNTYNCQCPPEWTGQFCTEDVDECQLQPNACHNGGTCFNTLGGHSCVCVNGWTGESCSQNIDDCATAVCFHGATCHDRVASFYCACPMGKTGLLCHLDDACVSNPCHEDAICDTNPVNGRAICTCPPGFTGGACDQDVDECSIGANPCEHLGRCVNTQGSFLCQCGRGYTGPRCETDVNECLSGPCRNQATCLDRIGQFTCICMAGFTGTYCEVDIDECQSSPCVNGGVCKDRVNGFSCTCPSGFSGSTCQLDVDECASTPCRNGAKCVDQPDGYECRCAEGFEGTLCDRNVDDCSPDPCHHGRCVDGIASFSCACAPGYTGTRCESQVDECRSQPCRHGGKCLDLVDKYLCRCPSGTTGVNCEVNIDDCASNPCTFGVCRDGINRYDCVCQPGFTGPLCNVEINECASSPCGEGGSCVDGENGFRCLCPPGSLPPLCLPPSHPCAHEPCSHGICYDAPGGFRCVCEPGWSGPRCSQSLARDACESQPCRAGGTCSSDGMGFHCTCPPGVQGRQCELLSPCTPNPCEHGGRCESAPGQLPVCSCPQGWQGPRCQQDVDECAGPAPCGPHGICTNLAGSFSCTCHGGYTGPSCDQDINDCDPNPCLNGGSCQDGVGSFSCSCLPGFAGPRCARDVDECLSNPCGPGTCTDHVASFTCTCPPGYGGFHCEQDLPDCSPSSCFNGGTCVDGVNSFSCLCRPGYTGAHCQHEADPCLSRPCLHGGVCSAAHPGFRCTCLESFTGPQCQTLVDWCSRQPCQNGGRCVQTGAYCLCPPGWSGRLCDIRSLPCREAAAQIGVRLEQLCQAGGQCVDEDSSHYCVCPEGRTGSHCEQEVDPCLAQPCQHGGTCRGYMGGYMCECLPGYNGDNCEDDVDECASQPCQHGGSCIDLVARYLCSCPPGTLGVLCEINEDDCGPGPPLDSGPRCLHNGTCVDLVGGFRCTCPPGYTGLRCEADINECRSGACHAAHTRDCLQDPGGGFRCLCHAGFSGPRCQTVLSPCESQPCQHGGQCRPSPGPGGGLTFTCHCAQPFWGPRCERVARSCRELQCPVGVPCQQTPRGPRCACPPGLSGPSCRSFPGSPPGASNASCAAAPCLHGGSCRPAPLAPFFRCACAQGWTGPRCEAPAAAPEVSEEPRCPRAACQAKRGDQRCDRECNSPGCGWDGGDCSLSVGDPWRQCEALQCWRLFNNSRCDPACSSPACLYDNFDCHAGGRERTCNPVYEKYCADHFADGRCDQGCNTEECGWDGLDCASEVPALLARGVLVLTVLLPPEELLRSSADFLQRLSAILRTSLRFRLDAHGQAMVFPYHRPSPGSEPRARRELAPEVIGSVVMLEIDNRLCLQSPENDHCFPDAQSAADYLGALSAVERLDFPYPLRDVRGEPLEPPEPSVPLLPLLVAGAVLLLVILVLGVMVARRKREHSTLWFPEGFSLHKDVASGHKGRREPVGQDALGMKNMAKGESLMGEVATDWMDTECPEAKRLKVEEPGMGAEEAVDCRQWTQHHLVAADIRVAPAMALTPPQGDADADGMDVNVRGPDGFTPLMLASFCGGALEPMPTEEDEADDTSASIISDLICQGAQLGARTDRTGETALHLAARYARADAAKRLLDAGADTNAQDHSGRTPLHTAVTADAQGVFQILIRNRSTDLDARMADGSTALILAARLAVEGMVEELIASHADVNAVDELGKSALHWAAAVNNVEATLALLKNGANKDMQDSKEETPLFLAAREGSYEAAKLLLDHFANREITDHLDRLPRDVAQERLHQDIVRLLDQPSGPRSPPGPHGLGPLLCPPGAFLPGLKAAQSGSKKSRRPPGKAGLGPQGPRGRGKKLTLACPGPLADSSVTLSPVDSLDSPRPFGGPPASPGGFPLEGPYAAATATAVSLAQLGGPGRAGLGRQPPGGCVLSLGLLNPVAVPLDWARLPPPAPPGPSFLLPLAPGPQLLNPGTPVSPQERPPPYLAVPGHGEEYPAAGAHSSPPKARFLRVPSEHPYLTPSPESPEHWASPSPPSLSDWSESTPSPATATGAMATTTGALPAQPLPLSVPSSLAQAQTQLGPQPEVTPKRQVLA

Regarding `COc1ccc(/C=C/C(=O)c2cccc(OCC(=O)OC(C)(C)C)c2)cc1`, the composite z-score in [1] is -0.584; in test [2], -0.974; in [3] it was -0.304; in test [4] it was 0.726; in [5], 0.145; in [6], 0.436. The composite z-score in [8] is -0.189; in test [9], 0.483; in [10] it was -0.693; in test [11] it was -0.525; in test [12], -0.442; in test [13] it was 0.379. Besides, the composite z-score in test [14] was 0.268; in test [16], -0.606; in test [17], -0.0784; in test [18] it was -0.159; in test [19] it was -0.173; in test [20], -0.2. Moreover, the z-score in test [7] is -0.611 (inactive); in test [15] it was 1.33.
With `CC(C)CNC(=O)[C@@H]1c2ccccc2C(=O)N(Cc2ccc(OC(F)(F)F)cc2)[C@H]1c1ccc(CO)cc1`, the composite z-score in [1] stood at 1.3; in [2], 1.04; in [3], 0.0378; in test [4], 1.46; in test [5] it was 0.799; in test [6], 0.922. The composite z-score in test [8] is 0.64; in test [9], 1.28; in test [10] it was 0.346; in test [11], 1.26; in [12], 0.407; in [13] it was 0.254. The composite z-score is -0.491 in test [14]; 0.569 in [16]; 0.986 in [17]; -0.614 in test [18]; 0.0519 in test [19]; -0.0234 in test [20]. The z-score was -0.787 (inactive) in [7] and -0.913 in test [15].
With `[N-]=[N+]=Nc1ccccc1[C@H]1OC(c2ccc(OCCCO)cc2)=N[C@@]1(Cc1ccccc1)C(N)=O`, the composite z-score in test [1] was found to be 0.49; in test [2] it was 1.09; in test [3], 0.441; in [4] it was 0.929; in test [5] it was 1.46; in test [6], 1.23. The composite z-score in test [8] was 1.09; in [9], 1.28; in test [10], 0.13; in [11], 1.09; in [12], 0.0868; in test [13], 1.43. Also, the composite z-score came to 1.33 in test [14]; 0.172 in test [16]; 2.26 in test [17]; 1.12 in [18]; 0.0998 in test [19]; 1.03 in test [20]. Also, the z-score in test [7] was -1.86 (inactive); in test [15] it was -0.742.
Turning to `C=CCOC(=O)[C@H]1[C@@H]2C(=O)O[C@@H](c3ccccc3)[C@@H](c3ccccc3)N2[C@@H](c2ccc(OCCOC(=O)[C@H]3C[C@H]4C(=O)N5CCC[C@H]5C(=O)N4[C@H]3c3cccc(OCCO)c3)cc2)[C@]12C(=O)Nc1ccccc12`, the composite z-score is 1.54 in test [1]; 1.04 in test [2]; -0.0828 in test [3]; 1.52 in [4]; -0.125 in [5]; 0.297 in [6]. Further, the composite z-score in test [8] stood at 0.795; in [9] it was 1.31; in [10], 0.649; in test [11] it was 0.978; in test [12] it was 0.732; in test [13], 0.186. In addition, the composite z-score is 1.05 in test [14]; 0.427 in [16]; 0.384 in test [17]; 0.0829 in [18]; -0.0607 in test [19]; 0.263 in test [20]. The z-score is -0.676 (inactive) in test [7] and -1.01 in test [15].
With `COCCOC(=O)N1C(=O)[C@@]2(c3cc(C#CC4(O)CCCCCC4)ccc31)[C@H](C(=O)NC[C@H](O)c1ccccc1)[C@H]1C(=O)O[C@H](c3ccccc3)[C@H](c3ccccc3)N1[C@@H]2c1ccccc1OCCO`, the composite z-score in [1] is 1.3; in test [2] it was 1.04; in [3], 0.0343; in test [4], 1.27; in test [5] it was 0.145; in test [6] it was 0.348. Also, the composite z-score in test [8] is 1.15; in test [9], 1.31; in test [10] it was 0.479; in test [11], 1.33; in test [12], 0.95; in test [13] it was 0.158. The composite z-score in [14] is 0.726; in test [16] it was 0.678; in test [17], 1.18; in test [18], 0.0465; in test [19] it was -0.129; in test [20], 0.699. Further, the z-score in test [7] was -0.747 (inactive); in test [15] it was -2.56.

Source of the values: PubChem BioAssay.
